TGFb inhibitor – TGF-b pathway inhibition; HepG2 CAGA-GFP TGF-b/SMAD3 reporter, GFP fluorescence, 18 h; TGF-beta stimulated, 500 pg/mL final; Potency, µM (titrated, usually from 46.1 µM), for inactives: at the top dose activity, negative = inhibition, actives largely listed as inhibitors; actives 1.2% (n = 410,000); AID 588855; note: % is set by controls: 0 for no effect and ±100 for the full control effect; nearly all actives have a fitted effect of over 65% in size
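Inhibition was scored as loss of TGF-beta-induced (500 pg/mL final, 18 hours, 37 degrees C) GFP in HEPG2 cells carrying a CAGA-GFP reporter, in DMEM with 1% FBS. Well GFP was summed per cell; Activity was normalised to unstimulated and stimulated DMSO wells, then concentration-response fitting.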
HepG2 viability – counter-screen for TGF-b inhibitors: cytotoxicity in HepG2 cells | actives 0.76% (n = 410,000) | Potency, µM (highest dose often 46.1 µM), for the others: top-dose activity change, negative = cytotoxicity, most hits filed as cytotoxic | HepG2 CAGA-GFP viability, ATP luminescence, 18 h
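CellTiter-Glo luminescence gave cytotoxicity after 18 hours at 37 degrees C. The cells were HepG2 CAGA-GFP in 1% FBS DMEM, stimulated with 500 pg/mL TGF-beta after compound addition. %Activity was normalised to no-cell wells (complete cell-killing) and DMSO (no toxicity), and curves were fitted and classified.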
KB-3-1 cytotox – KB-3-1 parental cell cytotoxicity. KB-3-1 viability, CellTiter-Glo ATP luminescence, 72 h. Potency, µM (doses to about 46.1 µM), actives largely listed as cytotoxic. actives 1.4% (n = 400,000); note: % is set by controls: 0 for no effect and ±100 for the full control effect; nearly all actives have a fitted effect of over 60% in size
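Multi-concentration cytotoxicity screen in KB-3-1 cells grown in DMEM lacking phenol red with 10% FBS. After 72 h at 37 °C with compound, ATP-dependent luminescence was recorded.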
ATXN2 expr inh – reduces ATXN2 reporter expression in HEK-293 cells | actives 0.72% (n = 360,000) | Potency, µM (doses to about 57 µM), inactives show at the top dose activity change, negative = inhibition, actives largely listed as inhibitors | HEK-293 ATXN2-luciferase reporter, luminescence, 24 h; note: % is set by controls: 0 for no effect and ±100 for the full control effect; nearly all actives have a fitted effect of over 55% in size
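ATXN2-luciferase reporter cells (luciferase flanked by upstream and downstream ATXN2 gene portions) were treated 24 h at 37 °C with compounds at up to 57 uM. SteadyGlo luminescence gave expression; GF-AFC fluorescence gave viability.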
KB-V1 MDR tox – kills drug-selected multidrug resistant KB-V1 cells | KB-V1 MDR cells viability, CellTiter-Glo, 72 h | Potency, µM (titrated, usually from 46.1 µM), usual class: cytotoxic | actives 3.4% (n = 400,000); note: % is set by controls: 0 for no effect and ±100 for the full control effect; nearly all actives have a fitted effect of over 60% in size
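Potencies derive from concentration-effect curves fitted to normalized luminescence (CellTiter-Glo) of KB-V1 cells treated for 72 h at 37 degrees C in phenol-red-free DMEM containing 10% FBS.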
ATXN viability – reduces viability in counter-screen for ATXN expression inhibitors | Potency, µM (top dose mostly 56.7 µM), most hits filed as cytotoxic | actives 0.49% (n = 400,000) | AID 651635 | S2 cells (HEK-293 line with an ATXN2-luciferase reporter) viability, CellTiter-Fluor protease fluorescence, 24 h; note: nearly all actives have a fitted effect of over 40% in size
* hit, by the source's call; i = inactive; ? = inconclusive; / = no result shown; ! = not confirmed by another sample. Hits are enriched below; roughly 5.9% of the tested compounds scored in any of these assays. Calls come from the whole dose curve; as a rule, active = well fitted curve in the direction sought with a large enough effect; inconclusive = small, poorly fitted or top-dose-only effect, or another doubt; inactive = no such curve, though single readings can be large; an effect the other way counts as inactive or inconclusive. Potency is the fitted concentration of half-maximal effect.

SMILES	TGFb inhibitor	HepG2 viability	KB-3-1 cytotox	ATXN2 expr inh	KB-V1 MDR tox	ATXN viability
COCCCNCCOCCOc1ccc(C)cc1Br	0%	-12%	i	-6%	i	i
O=C(c1ccc2c(c1)OCCO2)C1CCN(C(=O)c2ccc(F)c(F)c2)CC1	-31%	-18%	?	-15%	5.8µM*	i
CCOC(=O)C1=C(C)N(C)C(=S)NC1c1ccccc1 (stereo not given)	7%	-3%	i	-2%	i	i
Cc1ccc(CNC(=O)Nc2nnc([C@@H]3C[C@H](O)[C@@H](CO)O3)s2)cc1	2%	1%	i	2%	i	i
CCN1CCN(Cc2ccc(NC(=O)c3cc(NC(=O)c4nccnc4N)cc(OC)c3)cc2C(F)(F)F)CC1	?	-30%	i	?	i	?
O=C(NC1CCCC1)C(c1ccccn1)N(C(=O)c1csnn1)C1CCCCC1 (stereo not given)	0%	-35%	i	2%	i	i
Cc1cc(N2CCN(c3ccccc3Cl)CC2)n2cc(-c3ccccc3)nc2n1	?	-49%	?	?	16µM*	?
Cc1cc(N/N=C/c2ccccc2[N+](=O)[O-])nc(-n2nc(C)cc2C)n1	2.5µM*	-40%	?	?	?	?
O=C(COc1ccc(Oc2ccccc2)cc1)NCc1cn2ccccc2n1	?	13%	15µM*	-16%	?	?
CCc1ccc2nc(N(CCCN(C)C)C(=O)c3ccc(S(=O)(=O)N4CCCc5ccccc54)cc3)sc2c1	?	-108%	?	?	9.2µM*	?
Cc1c(C(=O)OCCOC(C)C)[nH]c2c1C(=O)CC(c1ccco1)C2 (stereo not given)	?	-20%	0.52µM*	-17%	0.46µM*	?
CCCCN1CC(c2nc3ccccc3n2CCCCOc2ccc(C)c(C)c2)CC1=O (stereo not given)	11µM*	-103%	i	?	i	/
COc1ccc(Cn2nnnc2C(C(C)C)N2CCN(c3ccccc3OC)CC2)cc1 (stereo not given)	0%	11%	18µM*	-5%	?	?
Cc1ccc(Cn2c(SCC(=O)N3CC(=O)Nc4ccccc43)nc3ccccc3c2=O)cc1	-21%	-4%	i	-12%	21µM*	i
COc1ccccc1C1N=C(Nc2nc3ccccc3o2)NC2=C1C(=O)CC(C)(C)C2 (stereo not given)	-10%	3%	i	/	?	/
CCc1ccccc1Nc1nc2ccccc2n2cnnc12	-6%	3%	i	-12%	i	i
CCOC(=O)C(C)Sc1ccc2nnc(-c3ccc(F)cc3)n2n1 (stereo not given)	-1%	-9%	?	-16%	15µM*!	i
COc1ccccc1N1CCN(C(=O)c2cc(-c3ccccc3)on2)CC1	1%	-8%	i	-1%	?	i
O=C1CC(c2cc(F)ccc2F)c2cc3c(cc2N1)CCC3 (stereo not given)	?	-24%	4.6µM*	0%	i	i
c1ccc(-c2ccc(C3=Nn4c(nnc4-c4cc(-c5ccccc5)n[nH]4)SC3)cc2)cc1	?	-41%	?	-25%	16µM*	i
COC(=O)Cn1c(=O)n(CCc2ccccc2)c(=O)c2c3c(sc21)CCCC3	-20%	-11%	i	-9%	21µM*	i
COc1ccc(S(=O)(=O)N(Cc2ccccc2)Cc2nc3ccccc3c(=O)[nH]2)cc1	9%	-5%	i	-1%	?	i
CCOC(=O)[C@]12CCCC=C1N(CCC1=CCCCC1)C(=O)[C@H](CC(=O)N1CCN(C(=O)C3CC3)CC1)C2	/	/	i	/	i	/
COc1ccc(-c2c(C)nn3c(C(F)(F)F)cc(C)nc23)cc1OC	0%	-8%	/	/	/	/
CC(C)NC(=O)NC(=O)COC(=O)c1c2c(nc3ccccc13)CCC2	-17%	-12%	i	-34%	21µM*	i
